Measurements as given in PubChem BioAssay (NCATS).
Inconclusive results are not listed. Activity calls are given as the source filed them. Calls follow the shape of the dose curve; as a rule, active = well fitted curve in the direction sought with a large enough effect; inconclusive = small, poorly fitted or top-dose-only effect, or another doubt; inactive = no such curve, though single readings can be large; an effect the other way counts as inactive or inconclusive.

What was measured:
[1] = molecular target: Glutathione peroxidase 1 (Homo sapiens) (UniProt P07203); assay: Primary qHTS Assay for Inhibitors of Recombinant Selenoprotein Glutathione Peroxidase 1 (GPX1) (AID 1845191); also: nearly all actives have a fitted effect of over 65% in size; as to activity, negative = inhibition: % is scaled to controls: 0 for no effect and ±100 for the full control effect
Procedure, shortened: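 GR-coupled assay: compounds preincubated 30 min at room temperature with GPX1, then reaction started with CHP; final 10 nM GPX1, 1 mM GSH, 0.5 mM CHP, 0.5 mM NADPH, 100 nM GR, 0.01% BSA, pH 7.5 Tris buffer. NADPH fluorescence (340/450 nm) read at 0 and 15 min.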

[2] = molecular target: Phospholipid hydroperoxide glutathione peroxidase GPX4 (Homo sapiens) (UniProt P36969); assay: Primary qHTS Assay for Inhibitors of Recombinant Selenoprotein Glutathione Peroxidase 4 (GPX4) (AID 1845192); also: nearly all actives have a fitted effect of over 65% in size; as to activity change, negative = inhibition: series mostly up to about 50 µM; % is scaled to controls: 0 for no effect and ±100 for the full control effect
Procedure, shortened: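 GR-coupled assay: recombinant GPX4 preincubated 30 min with compound at room temperature; final 200 nM GPX4, 1 mM GSH, 0.5 mM cumene hydroperoxide, 0.5 mM NADPH, 100 nM GR, 0.01% BSA, pH 7.5 Tris. NADPH fluorescence (340/450 nm) read at 0 and 15 min.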

[3] = molecular target: Luciferin 4-monooxygenase (Photinus pyralis) (UniProt P08659); assay: Primary firefly luciferase (FLuc) qHTS assay for identification of artifact compounds. (AID 1845220); also: nearly all actives have a fitted effect of over 60% in size;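 as to activity change, negative = inhibition: series mostly up to about 54 µM; plate controls were DMSO vehicle for no effect and no enzyme for full effect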
Procedure, shortened: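 Titrated compounds were incubated 15 min at RT, protected from light, with luciferin and ATP at 10 uM; reaction started with 10 nM FLuc, luminescence imaged at 5 min, and concentration-response fitted by Hill equation.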

[4] = test system: Nanoluciferase (engineered Oplophorus gracilirostris luciferase); assay: Primary Nanoluciferase (NLuc) qHTS assay for identification of artifact compounds. (AID 1845222);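 also: NLuc secreted into diluted conditioned medium of S16 cells; series mostly up to about 54 µM; 0% = DMSO and -100% = no enzyme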
Procedure, shortened: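 qHTS format, against NLuc in S16 cell-conditioned medium. Nano-Glo substrate 1:100 was added after 15 min at room temperature. Luminescence was taken after a further 5 min.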

[5] = Primary fluorescence-based thiol-reactive (MSTI) qHTS assay for identification of artifact compounds. (AID 1845221); also: nearly all actives have a fitted effect of over 65% in size; also: potency is read from the fitted curve at half-maximal effect;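 as to activity change, negative = thiol reactive: series mostly up to about 54 µM; thiol-reactive compounds lower the probe fluorescence signal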
Procedure, shortened: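 One-hour, room-temperature, dark incubation of compound with 4 uM MSTI in PBS (pH 7.4, 2% DMSO) precedes a fluorescence read at 525 nm excitation, 598 nm emission; Hill-equation fitting yields concentration-response values.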

[6] = Primary redox qHTS assay for identification of artifact compounds. (AID 1845223);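 also: 0% = DMSO and 100% = reference compound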
Procedure, shortened: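 Amplex Red (25 uM) and HRP (250 mU/mL) in HBSS, with compounds for 15 min, then 250 uM DTT for 30 min, room temperature, dark. Fluorescence 525/598 nm read; normalized to DMSO and 10 uM DA3003; Hill fit.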

Chain of Phospholipid hydroperoxide glutathione peroxidase GPX4 (Homo sapiens) (P36969 whole entry, looked up): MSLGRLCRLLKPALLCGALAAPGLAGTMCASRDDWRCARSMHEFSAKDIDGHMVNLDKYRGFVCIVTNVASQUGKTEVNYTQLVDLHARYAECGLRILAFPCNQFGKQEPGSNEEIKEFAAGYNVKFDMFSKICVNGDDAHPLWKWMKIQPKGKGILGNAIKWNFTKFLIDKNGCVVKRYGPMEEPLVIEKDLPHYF
Chain of Glutathione peroxidase 1 (Homo sapiens) (P07203 whole entry, looked up): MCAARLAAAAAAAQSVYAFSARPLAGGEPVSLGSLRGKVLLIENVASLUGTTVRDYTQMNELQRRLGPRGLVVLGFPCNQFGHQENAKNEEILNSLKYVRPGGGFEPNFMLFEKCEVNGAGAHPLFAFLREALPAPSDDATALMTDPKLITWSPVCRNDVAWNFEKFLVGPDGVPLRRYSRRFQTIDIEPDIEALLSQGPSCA

CC1(CO)CCCC2(C)C3COC(=O)C3=CC(O)C12 (stereo not drawn)
inactive: Potency [1] | Potency [2] | Potency [3] | Potency [4]

O=C(O)[C@H](Cc1ccccc1)Oc1ccc(-c2ccccc2)cc1
inactive: Potency [1] | Potency [2] | Potency [3] | Potency [5] | Potency [6]

COc1cc(O)cc2c1C(=O)OC(C)CCCCCCC2 (stereo not drawn)
active: Potency [5] 11.9 µM
inactive: Potency [1] | Potency [2] | Potency [3] | Potency [4] | Potency [6]

CC(C)=CC1C[C@](C)(O)[C@@H]2[C@H]3CCC4[C@@]5(C)CC[C@H](O[C@@H]6OC[C@H](O)[C@H](O[C@@H]7O[C@H](CO[C@@H]8O[C@H](CO)[C@@H](O)[C@H](O)[C@H]8O)[C@@H](O)[C@H](O)[C@H]7O)[C@H]6O[C@@H]6O[C@@H](C)[C@H](O)[C@@H](O)[C@H]6O)C(C)(C)[C@@H]5CC[C@@]4(C)[C@@]34CO[C@@]2(C4)O1 (stereo partly drawn)
inactive: Potency [1] | Potency [2] | outcome [3] inactive [at 11.6 µM] | activity change, negative = thiol reactive [5] 458% [at 11.5 µM] | activity, negative = inhibition [4] 4.79% [at 11.6 µM] | redox activity (% of DA3003) [6] 14.6% [at 11.5 µM]

CC12CC(O)C(O)C=C1c1cc(O)cc(O)c1C(=O)O2 (stereo not drawn)
inactive: Potency [1] | Potency [2] | Potency [3] | Potency [4]

CC1=CC2=C(C)C(=O)C(C)(O)C(O)C2CO1 (stereo not drawn)
inactive: Potency [1] | Potency [2] | Potency [3] | Potency [4]

C/C=C(\C)C(=O)OC[C@H]1O[C@@H](O[C@H]2[C@@H](O[C@H]3O[C@H](COC(=O)/C(C)=C/C)[C@@H](O)[C@H](O)[C@H]3O[C@@H]3O[C@H](CO)[C@@H](O)[C@H](OC(=O)/C(C)=C/C)[C@H]3O)O[C@H](COC(=O)/C(C)=C/C)[C@@H](O)[C@@H]2O)[C@H](O)[C@@H](O)[C@@H]1O
inactive: Potency [1] | Potency [2] | activity change, negative = inhibition [3] 2.77% [at 11.6 µM] | activity, negative = inhibition [4] -1.03% [at 11.6 µM]

C/C=C(\C)C1C(C)=CC2CCC(OS(=O)(=O)O)C(C)C2C1/C=C/C=C/C(=O)O (stereo not drawn)
inactive: Potency [1] | Potency [2] | Potency [3] | Potency [4]

C=C1CCC2(C(=O)OC3OC(CO)C(O)C(O)C3O)CCC3(C)C(=CCC4C5(C)CCC(OC6OC(CO)C(OC7OC(C)C(O)C(O)C7O)C(OC7OCC(O)C(O)C7O)C6O)C(C)(C)C5CCC43C)C2C1 (stereo not drawn)
inactive: Potency [1] | Potency [2] | activity change, negative = inhibition [3] 3.5% [at 11.6 µM] | activity, negative = inhibition [4] 0.389% [at 11.6 µM]

CC1C(=O)OCC2=CC[N+]3([O-])CCC(OC(=O)C(C)(O)C1(C)O)C23 (stereo not drawn)
inactive: Potency [1] | Potency [2] | Potency [3] | Potency [4] | Potency [6]

C=CC(C)(O)CC/C=C(\C)C1CC=C(C)C(=O)O1 (stereo not drawn)
inactive: Potency [1] | Potency [2] | Potency [3] | Potency [4]

C=C[C@H]1[C@H](O[C@@H]2O[C@H](CO)[C@@H](O)[C@H](O)[C@H]2O)OC=C2C(=O)N3Cc4c([nH]c5ccccc5c4=O)[C@@H]3C[C@H]21
inactive: Potency [1] | Potency [2] | Potency [3] | Potency [4] | Potency [6]

COC(=O)C1=CO[C@@H](O[C@@H]2O[C@H](CO)[C@@H](O)[C@H](O)[C@H]2O)[C@@H]2[C@@H](C)[C@@H](OC(=O)/C=C/c3ccccc3)[C@@H](O)[C@H]12
inactive: Potency [1] | Potency [2] | Potency [3] | Potency [4]

C/C(=C\C1CCC(C)C2CCC3(C)OC123)C(=O)O (stereo not drawn)
inactive: Potency [1] | Potency [2] | Potency [3] | Potency [4]

C=CC(C)(CC/C=C(\C)C(=O)OC)OC1OC(COC(=O)CC(C)(O)CC(=O)O)C(O)C(O)C1O (stereo not drawn)
inactive: Potency [1] | Potency [2] | Potency [3] | Potency [4] | Potency [6]

COc1cc(/C=C/CO[C@@H]2O[C@H](CO)[C@@H](O)[C@H](O)[C@H]2O)cc(OC)c1O[C@@H]1O[C@H](CO)[C@@H](O)[C@H](O)[C@H]1O
inactive: Potency [1] | Potency [2] | Potency [3] | Potency [4] | Potency [6]

C/C=C1/[C@H](O[C@@H]2O[C@H](CO)[C@@H](O)[C@H](O)[C@H]2O)OC=C(C(=O)OC)[C@H]1CC(=O)OCCc1ccc(OC(=O)C[C@@H]2C(C(=O)OC)=CO[C@@H](O[C@@H]3O[C@H](CO)[C@@H](O)[C@H](O)[C@H]3O)/C2=C/C)cc1
inactive: Potency [1] | Potency [2] | activity change, negative = inhibition [3] 2.52% [at 11.6 µM] | activity, negative = inhibition [4] 2.4% [at 11.6 µM]

COC(=O)C1=COC(OC2OC(CO)C(O)C(O)C2O)C2C(C)C(OC(C)=O)C(OC(=O)c3ccccc3)C12 (stereo not drawn)
inactive: Potency [1] | Potency [2] | Potency [3] | Potency [4]

C=C1CC2C(C)(CCC(=O)O)C(C(C)(C)O)CCC2(C)C2(C(=O)OC)C(=O)C(C)(O)C(=O)C12C (stereo not drawn)
inactive: Potency [1] | Potency [2] | Potency [3] | Potency [4]

CC1CC=C2C1CC1(O)C(=O)CC2(C)C1(C)CO (stereo not drawn)
inactive: Potency [1] | Potency [2] | Potency [3] | Potency [4]

CC1=C2C3OC(=O)C(C)C3(O)CCC2(C)CCC1 (stereo not drawn)
inactive: Potency [1] | Potency [2] | Potency [3] | Potency [4] | Potency [6]

C=C1Cc2c(Cl)cc3[nH]c4c5c3c2[C@@]2(O)[C@@H]1C[C@@H]2C(C)(C)O[C@H]5C1CC[C@@]2(O)[C@@]35O[C@@H]3[C@H]3OC(C)(C)[C@H]3O[C@H]5CC[C@]2(C)[C@@]41C (stereo partly drawn)
inactive: Potency [1] | Potency [2] | Potency [3] | Potency [4]
